Laboratory results published in PubChem BioAssay (Tox21).
Values joined by “and” are separate entries in the source; they are usually repeats but may differ in a detail not shown here. Equal values may be shown once. Results filed as inconclusive are left out. Where a call stands in place of a potency, no number is given. The source holds several records for some structures; these can differ, active in one and inactive in another. Active and inactive are the calls of the source. Calls come from the whole dose curve; as a rule, active = well fitted cell-killing curve with a large enough effect in the repeat runs (not every such curve was filed as active); inconclusive = weak or mixed curves, or effect the other way; inactive = no such curve, though single readings can be large or run the other way.

Experiment: qHTS assay to identify small molecule antagonists of the estrogen related receptor signaling pathway with the pleiotropic PPARgamma coactivator (PGC) from Tox21 10K library - cell viability counter screen (AID 1224840); note: nearly all actives have a fitted effect of over 40% in size
Conditions: PGC/ERR reporter cells viability, CellTiter-Fluor, 17.5 h; series mostly up to 92.4 µM; viability change, negative = cytotoxic: at the top concentration
Text: National Center for Advancing Translational Sciences [NCATS]
NIH Chemical Genomics Center [NCGC]
U.S. Environmental Protection Agency [EPA]
National Institutes of Environmental Health Sciences [NIEHS]
National Toxicology Program [NTP]
U.S. Food and Drug Administration [FDA]
Estrogen related receptors (ERRs), the first orphan nuclear receptors discovered, play an important role in the control of cellular energy metabolism. ERRs are required for high-energy production in response to the environmental challenges. The pleiotropic PPARgamma coactivator (PGC) is a major partner of ERR and a key regulator in energy homeostasis. Together they have been implicated in the etiology of metabolic disorders such as Type 2 diabetes and metabolic syndrome. ERR-alpha was also identified as an adverse marker for breast cancer progression; ERR-alpha-positive tumors have a poor prognosis. To screen and to identify environmental compounds that perturb the ERR and PGC/ERR signaling pathways could provide valuable information for potential therapeutic or preventive measures in the treatment of metabolic disease. To differentiate true PGC/ERR antagonists or agonist from cytotoxic substances, the assay is multiplexed with cell viability assay.
Tox21 Assay Protocol Summary:
The PGC/ERR cells were dispensed at 2,000 cells/5 ul/well in 1536-well white plates using a Multidrop dispenser. After the assay plates were incubated at a 37 C/5% CO2 incubator for 6 hours, 23 nL of compounds dissolved in DMSO, positive and negative controls or DMSO only was transferred to the assay plate by a pin tool. The plates were incubated at 37 C for 17.5 hours. 1 ul/well of CellTiter-Fluor reagent was added into the assay plates using a Flying Reagent Dispenser. After 30-minute incubation at 37 C/5% CO2, the fluorescence intensity in the plates was measured using a ViewLux plate reader.
Potency is the fitted concentration of half-maximal effect.

| Structure (SMILES) | Potency | viability change, negative = cytotoxic |
| --- | --- | --- |
| NC(=O)c1cccnc1 | inactive | – |
| CC1(C)S[C@@H]2[C@H](NC(=O)[C@H](N)c3ccccc3)C(=O)N2[C@H]1C(=O)O | inactive | – |
| CC(C)c1c(C(=O)Nc2ccccc2)c(-c2ccccc2)c(-c2ccc(F)cc2)n1CC[C@@H](O)C[C@@H](O)CC(=O)O | inactive | – |
| CC(O)(P(=O)(O)O)P(=O)(O)O | inactive | – |
| O=C1NC(=O)C(c2ccccc2)(c2ccccc2)N1 | inactive | – |
| CC12CCC(CC1)C(C)(C)O2 | inactive | – |
| CCCCC1(COC(=O)CCC(=O)O)C(=O)N(c2ccccc2)N(c2ccccc2)C1=O | inactive | – |
| CC(=O)CCC(=O)O | inactive | – |
| CN1CCC[C@H]1c1cccnc1 | inactive | – |
| O=c1[nH]cc(F)c(=O)[nH]1 | 44.9 µM (active) and inactive | – |
| CN(C)C(=S)SC(=S)N(C)C | 1.25 µM (active) and 1.37 µM (active) and 1.68 µM (active) | – |
| CCCCOC(=O)c1ccc(O)cc1 | inactive | – |
| CCOc1ccc(NC(C)=O)cc1 | inactive | – |
| C/C=C/C=C/C(=O)O | inactive | – |
| COc1ccc2c(c1)c(CC(=O)O)c(C)n2C(=O)c1ccc(Cl)cc1 | inactive | – |
| Nc1ccc(S(N)(=O)=O)cc1 | inactive | – |
| O=C(O)c1ccccc1 | inactive | – |
| CCCCCCCCCCCC[N+](C)(C)Cc1ccccc1 | 60 µM (active) and 41.9 µM (active) | – |
| Nc1c2c(nc3ccccc13)CCCC2 | – | 16.8% [at 42.5 µM] (inactive) |
| Cc1cccc(C)c1 | inactive | – |

| Structure (SMILES) | Potency | viability change, negative = cytotoxic |
| --- | --- | --- |
| O=C(O)CC(O)C(=O)O (stereo not given) | inactive | – |
| NC(CO)(CO)CO | inactive | – |
| CN(N=O)C(=O)N[C@@H]1[C@@H](O)[C@H](O)[C@@H](CO)O[C@@H]1O | inactive | – |
| O=c1[nH]cnc2c1ncn2[C@H]1CC[C@@H](CO)O1 | inactive | – |
| CN(C)CCOC(C)(c1ccccc1)c1ccccn1 (stereo not given) | inactive | – |
| CNNCc1ccc(C(=O)NC(C)C)cc1 | inactive | – |
| Cc1cn([C@H]2C=C[C@@H](CO)O2)c(=O)[nH]c1=O | inactive | – |
| Nc1ccc([N+](=O)[O-])cc1O | 30.6 µM (active) | – |
| CC(C)C(=O)Nc1ccc([N+](=O)[O-])c(C(F)(F)F)c1 | inactive | – |
| COc1ccc(C(Cl)=C(c2ccc(OC)cc2)c2ccc(OC)cc2)cc1 | inactive | – |
| Cc1ncc([N+](=O)[O-])n1CCO | inactive | – |
| Cc1cc(C)nc(NS(=O)(=O)c2ccc(N)cc2)n1 | inactive | – |
| O=C(Nc1ncc([N+](=O)[O-])s1)c1cccs1 | – | -26.5% [at 42.5 µM] (inactive) |
| CC(C)NCC(O)c1ccc(O)c(O)c1 (stereo not given) | inactive | – |
| CCCCC(CC)C(=O)O (stereo not given) | inactive | – |
| CN[C@H]1CC[C@@H](c2ccc(Cl)c(Cl)c2)c2ccccc21 | 26.6 µM (active) | – |
| COc1ccc(CN(CCN(C)C)c2ccccn2)cc1 | inactive | – |
| O=C1O[C@H]([C@@H](O)CO)C(O)=C1O | inactive | – |
| CC(=O)C(=O)O | inactive | – |
| CCN(CC)C(=O)c1cccc(C)c1 | inactive | – |
